Experimental data taken from the supplement of paper PMC13392028.

System: PvIESI-1 RRM domain (Plasmodium vivax PVP01_0939900 aa 896-1203, GST fusion)
Assay: RBNS R-value (6-mer enrichment in protein-bound RNA vs input library) (ratio); higher = stronger binding preference; the methods of the paper give 50 / 100 / 500 nM protein instead
Experimental: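 RNA Bind-n-Seq: recombinant GST-tagged IESI-1 RRM domain was incubated at room temperature with a random 40-nt in vitro transcribed RNA library at 250, 500 or 1000 nM protein. Bound RNA was pulled down on glutathione beads and sequenced. R-value is the enrichment of each 6-mer in the bound RNA relative to the input library. Each 6-mer sits inside the random 40-mer context, not as an isolated oligo. Values are replicate 1 only.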

**Q.** What does the source list for CUGAUA?
**A.** RBNS R-value (protein concentration: 250 nM): 2.42; RBNS R-value (protein concentration: 500 nM): 2.81; RBNS R-value (protein concentration: 1000 nM): 2.81

**Q.** Which “RBNS R-value” (protein concentration: 250 nM) does the source give for CUGAUG here?
**A.** 4.09

**Q.** What about the “RBNS R-value” (protein concentration: 500 nM) of the same sequence?
**A.** 4.34

**Q.** And the “RBNS R-value” (protein concentration: 1000 nM)?
**A.** 4.04

**Q.** GAUGGC was tested. Which “RBNS R-value” (protein concentration: 250 nM) did it give?
**A.** 2.5

**Q.** And the “RBNS R-value” (protein concentration: 500 nM)?
**A.** 2.55

**Q.** What about the “RBNS R-value” (protein concentration: 1000 nM) of the same sequence?
**A.** 2.36

**Q.** With GAUUGC as the sequence, how does the “RBNS R-value” (protein concentration: 250 nM) read?
**A.** 2.21

**Q.** What about the “RBNS R-value” (protein concentration: 500 nM) of the same sequence?
**A.** 2.33

**Q.** What about the “RBNS R-value” (protein concentration: 1000 nM) of the same sequence?
**A.** 2.1

**Q.** GCUGAU was tested. Which “RBNS R-value” (protein concentration: 250 nM) did it give?
**A.** 2.62

**Q.** And the “RBNS R-value” (protein concentration: 500 nM)?
**A.** 2.82

**Q.** What about the “RBNS R-value” (protein concentration: 1000 nM) of the same sequence?
**A.** 2.68

**Q.** For GAUGAC, which “RBNS R-value” (protein concentration: 250 nM) is on record?
**A.** 2.47

**Q.** And the “RBNS R-value” (protein concentration: 500 nM)?
**A.** 2.67

**Q.** What about the “RBNS R-value” (protein concentration: 1000 nM) of the same sequence?
**A.** 2.51

**Q.** Which results are given for CUUGAU?
**A.** RBNS R-value (protein concentration: 250 nM): 3.23; RBNS R-value (protein concentration: 500 nM): 3.65; RBNS R-value (protein concentration: 1000 nM): 3.49

**Q.** How did the “RBNS R-value” (protein concentration: 250 nM) turn out when UUGAUU was run?
**A.** 4.5

**Q.** And the “RBNS R-value” (protein concentration: 500 nM)?
**A.** 4.73

**Q.** And the “RBNS R-value” (protein concentration: 1000 nM)?
**A.** 4.43

**Q.** How did the “RBNS R-value” (protein concentration: 250 nM) turn out when UUUGAU was run?
**A.** 3.94

**Q.** What about the “RBNS R-value” (protein concentration: 500 nM) of the same sequence?
**A.** 4.25

**Q.** And the “RBNS R-value” (protein concentration: 1000 nM)?
**A.** 3.98

**Q.** Which “RBNS R-value” (protein concentration: 250 nM) does the source give for GAUGAU here?
**A.** 3.86

**Q.** What about the “RBNS R-value” (protein concentration: 500 nM) of the same sequence?
**A.** 4.13

**Q.** And the “RBNS R-value” (protein concentration: 1000 nM)?
**A.** 3.88

**Q.** UAUGAU was tested. Which “RBNS R-value” (protein concentration: 250 nM) did it give?
**A.** 3.09

**Q.** And the “RBNS R-value” (protein concentration: 500 nM)?
**A.** 3.27

**Q.** And the “RBNS R-value” (protein concentration: 1000 nM)?
**A.** 3.27

**Q.** With GCGAUG as the sequence, how does the “RBNS R-value” (protein concentration: 250 nM) read?
**A.** 1.97

**Q.** What about the “RBNS R-value” (protein concentration: 500 nM) of the same sequence?
**A.** 2.19

**Q.** What about the “RBNS R-value” (protein concentration: 1000 nM) of the same sequence?
**A.** 2.01

**Q.** With AAUGAU as the sequence, how does the “RBNS R-value” (protein concentration: 250 nM) read?
**A.** 3.66

**Q.** What about the “RBNS R-value” (protein concentration: 500 nM) of the same sequence?
**A.** 3.89

**Q.** And the “RBNS R-value” (protein concentration: 1000 nM)?
**A.** 3.94
